MITF TRPM1 inh = inhibitors of MITF-driven TRPM1 promoter in melanoma cells; SK-MEL-5 TRPM1 promoter luciferase, 24 h; inhibition, % at 12.5 µM; 330,000 compounds, 0.83% hits; AID 488899;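 active means mean inhibition across replicates of 60% or more, whatever share of single replicates reaches that level; inconclusive means some that reach 60%, reason not given; inactive means mean inhibition across replicates below 60%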
LGR2 antag = Drosophila LGR2 receptor signaling inhibition | AID 720647 | 380,000 compounds, 0.35% hits | HEK293 LGR2, CRE-luciferase, bursicon-stimulated, 4 h | inhibition, % at 9.99 µM;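 active means drop in luminescence signal, shown as inhibition above about 50% in the replicate tests, limit read from the data, passing the limit was not always enough; inconclusive means probably only some replicates passing the limit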;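 further: agonist challenge used bursicon conditioned medium at about half maximal strength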
Shn3 inh set2 = Schnurri-3 reporter inhibition in Clone20 osteoblasts. 360,000 compounds, 0.52% hits. inhibition, % at 12.5 µM. AID 588674. Clone20 osteoblast Shn3 3'UTR firefly luciferase, 24 h;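 active means mean inhibition of at least 75% with every replicate also reaching 75%; inconclusive means mean inhibition at least 75% but some replicate below; inactive means mean inhibition below 75%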
PAX8 inh HTS = lowers PAX8-driven luciferase in RMG-I cells; RMG-I TPO-luciferase reporter, SteadyGlo, 24 h; inhibition, % at 12.6 µM; 360,000 compounds, 1.2% hits;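 active means mean replicate inhibition at least 60% with every replicate also reaching 60%; inconclusive means only one of the two criteria is met; inactive means mean below 60% and not all replicates reaching 60%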;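 further: luciferase light reporting Pax8 driven TPO promoter activity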
EWS-Fli inh = EWS/Fli transcriptional activity inhibition | 350,000 compounds, 0.67% hits | inhibition, % at 12.6 µM | A673 NR0B1-luciferase reporter, viability-normalised | AID 651661;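 active means mean inhibition of at least 50% after viability correction, with every replicate also passing that limit; inconclusive means mean reaches 50% but only one of two replicates passes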;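 further: firefly luciferase signal divided by Alamar Blue viability fluorescence both relative to DMSO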
EBV LMP1 NFkB = reduces LMP1-driven NF-kappaB luciferase signal | LMP1-induced NF-kappaB luciferase reporter cells, luminescence | inhibition, % at 12.5 µM | 350,000 compounds, 0.69% hits | AID 504558; in the data active means inhibition above about 41%; inconclusive means no clear call, values can overlap the other calls
Numbers stand for hits; - = inactive; ? = inconclusive; . = no result shown; ! = not active in a repeat. Sampled rows, rich in hits. Any-hit rate of the full collection: about 2.2%.

SMILES	MITF TRPM1 inh	LGR2 antag	Shn3 inh set2	PAX8 inh HTS	EWS-Fli inh	EBV LMP1 NFkB
CN(C)CC(=O)N1CCCCN2[C@@H](CO)[C@@H](c3ccc(/C=C/c4ccccc4)cc3)[C@@H]2C1	.	-	.	72	-	.
C[C@H](CO)N1C[C@H](C)[C@@H](CN(C)S(=O)(=O)c2cccs2)OCCCC[C@H](C)Oc2ccc(NS(=O)(=O)c3ccc(Cl)cc3)cc2C1=O	.	-	.	100	-	.
O=C(Nc1cc(-c2nc3ncccc3o2)ccc1Cl)c1cccs1	-	-	-	-	-	-
CN1C(=O)c2cc(NC(=O)c3ccc(F)c(F)c3)ccc2OC[C@@H]2O[C@@H](CC(=O)N3CCOCC3)CC[C@H]21	.	-	.	-	-	.
COc1ccc(OC)c(NC(=O)c2nc(S(=O)(=O)Cc3ccccc3)ncc2Cl)c1	95	-	97	-	.	-
COc1cccc(S(=O)(=O)N(C)C[C@H]2OCc3ccccc3-c3c(n(C)c4ccccc34)C(=O)N([C@H](C)CO)C[C@@H]2C)c1	.	-	.	65.7	-	.
COc1cccc(/C=N/Nc2cc(-n3nc(C)cc3-c3ccccc3)ncn2)c1O	-	-	90	-	.	-
C[C@@H]1CN([C@@H](C)CO)C(=O)Cc2cc(NS(=O)(=O)c3ccccc3)ccc2O[C@H]1CN(C)Cc1ccc(Cl)c(Cl)c1	.	-	.	114	-	.
CCN(CC)C(=O)C1CCCN(c2ccccc2[N+](=O)[O-])C1 (configuration not stated)	-	-	-	-	-	-
CCOC(=O)N1CCN(Cc2ccc(O)c3ncccc23)CC1	.	-	.	-	-	.
COc1ccc(/C=N/N2C(=O)CSC2=S)cc1	-	.	-	.	.	-
C[C@@H]1CCCCO[C@H](CN(C)Cc2ccccc2)[C@H](C)CN([C@H](C)CO)C(=O)c2cc(NS(=O)(=O)c3ccccc3)ccc2O1	.	-	.	-	-	.
CC1=Nc2cc(C(=O)NCCCOC(C)C)ccc2Sc2ccc(C)cc21	-	-	-	-	59	-
COc1cccc(C(=O)OCn2nnc3ccccc3c2=O)c1OC	-	.	-	-	-	53
C[C@H]1CN([C@@H](C)CO)C(=O)Cc2cc(NC(=O)Nc3ccc4c(c3)OCO4)ccc2O[C@@H]1CN(C)CC1CCCCC1	.	-	.	101	-	.
CCOC(=O)C1CCCN(S(=O)(=O)c2ccc(S(=O)(=O)N3CCCC3)cc2)C1 (configuration not stated)	-	-	87.9	-	-	-
COc1cccc(/C=N/Nc2nccnc2Cl)c1O	-	76	86	?	-	72
CN1CCc2c(sc(NC(=O)c3ccc([N+](=O)[O-])o3)c2C(N)=O)C1	86	-	-	95	67	-
O=C(NC1CCCCC1)c1csnn1	-	-	-	-	-	89
CC(C)NC(=O)Nc1ccc2c(c1)CC(=O)N([C@H](C)CO)C[C@H](C)[C@@H](CN(C)Cc1ccc(C(F)(F)F)cc1)O2	.	-	.	-	-	.
COc1cccc(/C=N/Nc2ncnc(Cl)c2N)c1O	-	.	-	.	-	65
N=c1c2c(ncn1Cc1ccco1)Oc1c(ccc3ccccc13)C2c1ccccc1 (configuration not stated)	-	-	-	-	.	-
O=C(C[C@H]1C=C[C@H](NC(=O)c2ccccc2)[C@@H](CO)O1)NCc1ccc(Oc2ccccc2)cc1	.	-	.	-	-	.
COc1ccc(C#Cc2cccc(-c3nc(C(=O)N[C@@H]4CCN(Cc5ccccc5)C4)cc4c3[C@H](CCO)N(S(=O)C(C)(C)C)C4)c2)cc1OC (some centres not stated)	.	.	.	-	-	.
Cc1cc(C)nc(N/C(=N\S(=O)(=O)Cc2ccccc2)Nc2ccccc2Br)n1	-	-	-	-	.	55
O=C(O)c1cccc(N/N=C/c2cccc3ccccc23)c1	81	-	-	-	-	48
CCc1ccc(N=C2NC(=O)/C(=C/c3cc(OC)c(O)c(OC)c3)S2)cc1	-	-	-	-	-	-
COc1ccc(C(=O)c2ccc(Cl)c([N+](=O)[O-])c2)cc1	64	-	-	108	-	-
Cc1oc(-c2ccc(Cl)cc2)nc1CN1CCCC(C(=O)NC2CC2)C1 (configuration not stated)	-	-	-	-	.	-
O=C1NC(c2cccc(OCc3ccccc3)c2)Nc2ccccc21 (configuration not stated)	-	-	-	-	-	61

Screening data deposited in PubChem by Broad Institute.
